Cruzain noTriton – blocks cruzain activity in detergent-free assay | P25779 | hit rate 2.3% among 200,000 | purified cruzain, Z-FR-AMC fluorescence, no detergent | Potency, µM, for inactives: max response, negative = inhibition, usual class: inhibitors;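 note: plate controls were enzyme without inhibitor for no effect and buffer without enzyme for full effect; nearly all actives have a fitted effect of over 40% in size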
Target sequence (P25779 123-467 limits assumed): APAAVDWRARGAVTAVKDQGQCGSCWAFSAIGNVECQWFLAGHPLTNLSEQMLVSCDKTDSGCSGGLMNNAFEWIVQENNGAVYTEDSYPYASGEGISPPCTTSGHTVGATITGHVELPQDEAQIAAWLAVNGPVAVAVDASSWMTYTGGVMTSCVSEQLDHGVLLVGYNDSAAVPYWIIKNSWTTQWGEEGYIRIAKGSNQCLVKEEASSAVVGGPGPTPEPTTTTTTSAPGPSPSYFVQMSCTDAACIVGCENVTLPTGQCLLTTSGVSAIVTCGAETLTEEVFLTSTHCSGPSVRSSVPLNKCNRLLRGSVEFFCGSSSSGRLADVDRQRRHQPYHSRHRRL
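Purified cruzain at 1.5 nM, pre-incubated 15 min with compound at room temperature in 100 mM sodium acetate pH 5.5, 5 mM DTT, 0.00005% Triton X-100. Reaction started with 2 uM Z-FR-AMC; AMC fluorescence increase over 60 s gives rate.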
Cruzain inh Det – inhibitors of Trypanosoma cruzi cruzain with detergent | hit rate 0.43% among 200,000 | Potency, µM, for inactives: max response, negative = inhibition, most hits filed as inhibitors | purified cruzain, Z-FR-AMC fluorescence, 0.01% Triton | P25779;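 note: plate controls were neutral wells for no effect and buffer without enzyme for full effect; nearly all actives have a fitted effect of over 40% in size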
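Detergent-containing arm of a paired screen for aggregation-based inhibition: 0.01% Triton X-100 present. Cruzain at 1.5 nM cleaved 2 uM Z-FR-AMC at pH 5.5 with 5 mM DTT; AMC fluorescence gain over 60 s measured activity.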
An asterisk follows results filed as active. In the library only some 2.5% were active in any assay of this set; here they are far more common. Calls come from the whole dose curve; as a rule, active = well fitted curve in the direction sought with a large enough effect; inconclusive = small, poorly fitted or top-dose-only effect, or another doubt; inactive = no such curve, though single readings can be large; an effect the other way counts as inactive or inconclusive. Potency is the fitted concentration of half-maximal effect.

`CCOC(=O)N1CCc2c(sc(NCc3cccs3)c2C(=O)Nc2cc(Cl)ccc2OC)C1` gave Cruzain noTriton 0% and Cruzain inh Det -8%.
Screening Clc1ccc(CSc2ncnc3c2ncn3[C@@H]2CCCCO2)cc1 returned Cruzain noTriton -6% and Cruzain inh Det -3%.
Screening Cc1ccccc1OCc1ccc(-c2nc(C#N)c(N3CCC(C(N)=O)CC3)o2)o1 returned Cruzain noTriton inconclusive and Cruzain inh Det -4%.
CCOc1ccccc1NC(=O)Cn1c(=O)n(-c2ccccc2)c(=O)c2c1c1cc(C)ccc1n2C was read as Cruzain noTriton 0% and Cruzain inh Det -4%.
CCc1nnc(NC(=O)CN2CCN(c3nc(-c4ccccc4)cs3)CC2)s1 was read as Cruzain noTriton inconclusive and Cruzain inh Det -3%.
`COC(=O)c1nn(-c2ccccc2)c2nnc(Cc3ccc(C)cc3)c(=O)n12` gave Cruzain noTriton -14% and Cruzain inh Det 0%.
Screening COc1ccc(-n2ncc3c2ncn2nc(Cc4ccccc4)nc32)cc1 returned Cruzain noTriton -10% and Cruzain inh Det -1%.
For Cc1ccc(C(=O)OCC(=O)Nc2sc3c(c2C#N)CCC3)cc1 the results were Cruzain noTriton 20µM* and Cruzain inh Det -1%.
For CCCN(CCC)CCCNC(=O)C1CCN(c2nc3ccc(CC)cc3s2)CC1 the results were Cruzain noTriton -1% and Cruzain inh Det -4%.
`CCCC(C)C(=O)Nc1nc(C)c(-c2csc(Nc3cc(OC)ccc3OC)n2)s1` (configuration not stated) gave Cruzain noTriton inconclusive and Cruzain inh Det -2%.
COc1cccc(NC(=O)C(Sc2nnc(Nc3ccccc3C)s2)c2ccccc2)c1 (configuration not stated) was read as Cruzain noTriton inconclusive and Cruzain inh Det -2%.
CCC(Oc1ccc(F)cc1)C(=O)Nc1nc(-c2ccc(F)cc2)ns1 (configuration not stated) was read as Cruzain noTriton 5% and Cruzain inh Det -7%.
`COc1ccccc1Nc1nc(-c2ccccc2Cl)c2cc(Br)ccc2n1` gave Cruzain noTriton 18% and Cruzain inh Det 4%.
O=c1c(Cl)c(N2CCN(c3ccc(F)cc3)CC2)cnn1-c1nc2ccccc2s1 was read as Cruzain noTriton inconclusive and Cruzain inh Det 3%.
For COc1cc(/C=c2\sc3n(c2=O)C(c2ccccc2)C(c2ccccc2)=NN=3)ccc1O (configuration not stated) the results were Cruzain noTriton 16µM* and Cruzain inh Det 5%.
For CC(C)(CCC(C)(C)c1ccccc1)c1ccccc1 the results were Cruzain noTriton 1% and Cruzain inh Det -1%.
O=C(Nc1nc2ccccc2s1)c1cc(-c2ccccc2)nn1-c1ccccc1 was read as Cruzain noTriton 10µM* and Cruzain inh Det -2%.
For O=C(Nc1nc2c(Cl)cccc2s1)c1ccc(Br)o1 the results were Cruzain noTriton 15% and Cruzain inh Det 7%.
For CC1=NN(c2ccccc2)C(=O)/C1=C\c1cc(C)n(-c2ccccc2)c1C the results were Cruzain noTriton inconclusive and Cruzain inh Det -9%.
For CS(=O)(=O)c1ccc2nc(NC(=O)Nc3ccc(Cl)c(Cl)c3)sc2c1 the results were Cruzain noTriton 10µM* and Cruzain inh Det -8%.
For C=CCN(CC=C)S(=O)(=O)c1ccc(NC(=S)NC(=O)c2ccco2)cc1 the results were Cruzain noTriton 4% and Cruzain inh Det -3%.
COc1ccc(-c2nc3cnc(N4CCN(C)CC4)nc3n(-c3ccc(OC)cc3)c2=O)cc1 was read as Cruzain noTriton -6% and Cruzain inh Det 3%.
For CC(C)Oc1cccc(-n2c(CCc3c[nH]c4ccc(Br)cc34)nc3ccccc3c2=O)c1 the results were Cruzain noTriton 32µM* and Cruzain inh Det 5%.
For COc1ccc(/C=C/C(=O)OCC(=O)Nc2cc(C(F)(F)F)ccc2Cl)cc1 the results were Cruzain noTriton 25µM* and Cruzain inh Det -9%.
COc1ccc(-c2noc(CSc3nnc(C)n3-c3ccc(C)cc3)n2)cc1 was read as Cruzain noTriton 0% and Cruzain inh Det -4%.
CC1CCc2c(sc(NC(=O)COC(=O)c3ccccc3NCc3ccco3)c2C#N)C1 (configuration not stated) was read as Cruzain noTriton 16µM* and Cruzain inh Det 5%.
COc1ccc(N(CC(=O)N2CCc3ccccc3C2)S(=O)(=O)c2ccc(C)cc2)cc1Cl was read as Cruzain noTriton -9% and Cruzain inh Det -6%.
Screening CCC(=O)Nc1ccc2c(c1)C(=O)c1ccccc1C2=O returned Cruzain noTriton 7% and Cruzain inh Det -7%.
Screening CN(C)CCNC(=O)C(=O)NCC(c1cccnc1)N1CCN(c2ccccc2)CC1 (configuration not stated) returned Cruzain noTriton inconclusive and Cruzain inh Det -10%.
CN1C(=O)/C(=C/c2ccc3c(c2)OCO3)N=C1c1ccccc1 was read as Cruzain noTriton -7% and Cruzain inh Det -11%.
CC(=O)Nc1ccccc1C=C1c2ccccc2-c2ccccc21 was read as Cruzain noTriton 3% and Cruzain inh Det 0%.
Screening CCOC(=O)c1sc(NC(=O)CSc2nc3ccccc3s2)c(C(=O)OCC)c1C returned Cruzain noTriton 20µM* and Cruzain inh Det -5%.
`COC(=O)C1=C(C)OC(N)=C(C#N)C1c1c(C)nn(-c2ccccc2)c1Cl` (configuration not stated) gave Cruzain noTriton -12% and Cruzain inh Det -2%.
`CC(C)CC(C(=O)Nc1ccc2c(c1)OCCO2)N1C(=O)c2ccccc2C1=O` (configuration not stated) gave Cruzain noTriton -7% and Cruzain inh Det -8%.
For COC(=O)c1cc(NC(=O)c2cccc(C(F)(F)F)c2)c(=O)oc1C/C=N/OCc1cccc(Cl)c1Cl the results were Cruzain noTriton 0.79µM* and Cruzain inh Det -28%.
CC(C)c1ccc(C2C(C#N)=C(N)N3C(=C2C#N)Sc2ccccc23)cc1 (configuration not stated) was read as Cruzain noTriton 7.9µM* and Cruzain inh Det -14%.
Screening COc1ccccc1[C@H]1C(c2cccc(C)c2)=NN(c2ccccc2)[C@@H]1CO returned Cruzain noTriton 18µM* and Cruzain inh Det 3%.
For Cc1cc(/C=C2\C(=N)N3C(SCc4ccccc4)=NSC3=NC2=O)c(C)n1Cc1ccccc1 the results were Cruzain noTriton 3.2µM* and Cruzain inh Det -4%.
COc1ccc(-n2c(SCc3nc(-c4ccc(C)cc4)no3)nnc2-c2ccccc2)cc1 was read as Cruzain noTriton inconclusive and Cruzain inh Det -6%.
For COc1ccc(-c2csc(N(CCc3ccccc3)C(=O)COc3ccccc3)n2)cc1 the results were Cruzain noTriton 13µM* and Cruzain inh Det 3%.
Screening CCOC(=O)c1sc(NCc2ccco2)c(-c2nc3ccccc3s2)c1N returned Cruzain noTriton inconclusive and Cruzain inh Det -6%.
Cc1cc(NC(=O)c2ccc3c(c2)N(Cc2cccc(Cl)c2)C(=O)c2ccccc2S3(=O)=O)ccc1Br was read as Cruzain noTriton 3.2µM* and Cruzain inh Det -1%.
Cc1cccc(OCCCSc2nc(-c3ccc(C(C)(C)C)cc3)nc3cc(=O)[nH]n23)c1C was read as Cruzain noTriton 10µM* and Cruzain inh Det -11%.
Cc1cc(F)ccc1NC(=O)CCS(=O)(=O)c1cc2c(cc1C)NC(=O)CO2 was read as Cruzain noTriton 6% and Cruzain inh Det -3%.
For Cc1cc(C)cc(NC(c2cccc(Cl)c2)c2nnc(-c3ccccc3)o2)c1 (configuration not stated) the results were Cruzain noTriton inconclusive and Cruzain inh Det -2%.
For CC(C)C(=O)Nc1nnc(SCC(=O)N2c3ccccc3CC2C)s1 (configuration not stated) the results were Cruzain noTriton 32µM* and Cruzain inh Det 10µM*.
